Assay results reported in PubChem BioAssay AID651704 (Broad Institute, 2012).
Values joined by “and” are separate entries in the source; they are usually repeats but may differ in a detail not shown here. Equal values may be shown once. The campaign covered roughly 350,000 compounds. About 1,600 (0.46%) were called active. This excerpt belongs to a sample that is enriched for actives. Unmarked numbers belong to inactive results.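 Rule for the calls: active = every replicate reaching a set inhibition limit, whatever the replicate mean (cut at about 25% in these data); inconclusive = mean inhibition reaches that limit but some replicates miss it; inactive = the rest.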

Target: Protein AF-9 (Homo sapiens) (UniProt P42568)
Experiment: inhibitors of AF4 peptide binding to AF9, primary screen, biochemical, AlphaScreen, biotin-AF4 peptide, FLAG-AF9, single point (AID 651704);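 note: 0% = plate neutral control median and 100% = total signal loss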
Conditions: at 10 µM, hits give high values

Protein AF-9 (Homo sapiens), sequence (P42568 whole entry, looked up): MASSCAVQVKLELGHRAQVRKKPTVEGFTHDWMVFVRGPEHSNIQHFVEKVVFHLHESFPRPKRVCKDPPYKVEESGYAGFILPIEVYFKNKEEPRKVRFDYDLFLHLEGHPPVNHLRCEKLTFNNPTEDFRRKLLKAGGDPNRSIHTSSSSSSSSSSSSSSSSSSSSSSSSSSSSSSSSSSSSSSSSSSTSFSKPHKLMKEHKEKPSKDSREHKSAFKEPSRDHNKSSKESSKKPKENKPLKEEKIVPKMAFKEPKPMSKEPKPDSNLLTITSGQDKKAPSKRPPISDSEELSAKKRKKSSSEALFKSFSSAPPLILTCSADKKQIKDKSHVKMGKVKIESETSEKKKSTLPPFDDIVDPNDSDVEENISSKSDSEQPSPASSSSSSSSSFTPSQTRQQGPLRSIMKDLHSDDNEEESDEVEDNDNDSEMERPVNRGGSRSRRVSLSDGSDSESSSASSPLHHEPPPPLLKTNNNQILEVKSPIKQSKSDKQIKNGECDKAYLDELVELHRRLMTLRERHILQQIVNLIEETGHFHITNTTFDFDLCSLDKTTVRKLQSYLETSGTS

**Q.** With `CCN(CC(=O)Nc1ccc(NC(C)=O)cc1)C(=O)C1CC(=O)N(c2ccc3c(c2)OCCO3)C1` (centres undefined) as the compound, how does the inhibition read?
**A.** 28% (active)

**Q.** With `O=C(NC1CCCCC1)N1CC2(C1)[C@@H](c1ccccc1)[C@@H](CO)N2CC1CCOCC1` as the compound, how does the inhibition read?
**A.** -1.54%

**Q.** Which inhibition does the source give for `CCCNC(=O)N1CC2(CCN(Cc3ccc(F)cc3)CC2)c2c([nH]c3cc(OC)ccc23)[C@@H]1CO` here?
**A.** 29.6% (active)

**Q.** Which inhibition does the source give for `O=C(C1CCCC1)N1CC(=O)N2[C@H](C1)[C@@H](c1ccc(-c3cccnc3)cc1)[C@@H]2CO` here?
**A.** -2.09%

**Q.** Which inhibition does the source give for `C[C@@H]1CN([C@@H](C)CO)C(=O)c2c(c3ccccc3n2C)-c2ccccc2CO[C@@H]1CN(C)Cc1ccc2c(c1)OCCN2C` here?
**A.** 30.8% (active)

**Q.** How did the inhibition turn out when `O=C(Nc1nnc(SCc2c(Cl)cccc2Cl)s1)c1cccc([N+](=O)[O-])c1` was run?
**A.** 1.85%

**Q.** Which inhibition does the source give for `COc1cccc(C2c3[nH]c4ccccc4c3CCN2Cc2cccc(C)n2)c1` (centres undefined) here?
**A.** 16.4%

**Q.** `COc1ccc(C#Cc2ccc([C@@H]3[C@@H](CO)N4C(=O)CN(C(=O)c5ccc(F)cc5)C[C@@H]34)cc2)cc1` was tested. Which inhibition did it give?
**A.** -3.35%

**Q.** Which inhibition does the source give for `CC(C)NC(=O)Nc1ccc2c(c1)C(=O)N([C@@H](C)CO)C[C@H](C)[C@H](CN(C)C(=O)NC1CCCCC1)OCCCC[C@@H](C)O2` here?
**A.** -3.2%

**Q.** With `CCC(=O)N1CC2(C1)[C@@H](c1ccc(-c3ccc(C#N)cc3)cc1)[C@H](CO)N2C(C)=O` as the compound, how does the inhibition read?
**A.** -2.76%

**Q.** `Cc1ccc(Nc2ccccc2N)cc1` was tested. Which inhibition did it give?
**A.** 49% (active)

**Q.** With `CC=Cc1ccc2n(c1=O)C[C@H]1[C@H](CO)[C@@H](C(=O)NC3CCCC3)[C@@H]2N1C(=O)c1cnccn1` (mixture of isomers) as the compound, how does the inhibition read?
**A.** -3.71%

**Q.** `Cc1ccc(Nc2nc(Cl)c(C=O)s2)cc1` was tested. Which inhibition did it give?
**A.** -4.45%

**Q.** For `O=C(CN1CCOCC1)N1CCCCN2[C@H](C1)[C@H](c1ccc(-c3ccccc3F)cc1)[C@@H]2CO`, which inhibition is on record?
**A.** -4.58%

**Q.** `CCN(CC)CCOc1ccc2c(c1)C(=NNC(=O)c1ccccn1)c1cc(OCCN(CC)CC)ccc1-2` was tested. Which inhibition did it give?
**A.** 56.9% (active)

**Q.** With `COc1cc2c(cc1NC(=O)COC(=O)/C=C/c1ccccc1)oc1ccccc12` as the compound, how does the inhibition read?
**A.** 30.3% (active)

**Q.** `COc1ccc(N2CCN(C3CCCCC3NS(=O)(=O)c3ccccc3)CC2)cc1` (centres undefined) was tested. Which inhibition did it give?
**A.** 36.3% (active)

**Q.** For `CC1CCN(C(=O)c2ccc3c(c2)NC(=O)CN3)CC1`, which inhibition is on record?
**A.** 4.92%

**Q.** Which inhibition does the source give for `O=C(c1ccc(F)cc1)N1CCC(n2nnc3ccccc32)CC1` here?
**A.** -0.54%

**Q.** How did the inhibition turn out when `CCCNC(=O)N1C[C@H](C)[C@@H](OC)CN(C)C(=O)c2ccc(NC(=O)CC)cc2OC[C@@H]1C` was run?
**A.** -2.2%

**Q.** `C[C@H](CO)N1C[C@H](C)[C@@H](CN(C)Cc2ccc3c(c2)OCO3)OCCCC[C@H](C)Oc2ccc(NC(=O)Nc3ccc(C(F)(F)F)cc3)cc2C1=O` was tested. Which inhibition did it give?
**A.** 4.81%

**Q.** Which inhibition does the source give for `COc1ccc(NS(=O)(=O)c2cc(NC(=O)C3CCCCC3)ccc2N2CCOCC2)cc1` here?
**A.** 1.75%

**Q.** How did the inhibition turn out when `Cc1ccc2cc(C)c(N3CCN(c4ccc(F)cc4)CC3)nc2c1` was run?
**A.** -1.83%

**Q.** Which inhibition does the source give for `C/C=C/c1ccc([C@@H]2[C@@H](CO)N(C(=O)CN(C)C)C23CN(C(=O)C2CCCC2)C3)cc1` here?
**A.** 4.6%

**Q.** How did the inhibition turn out when `CN(C)c1ccc(C2N(C)C(=O)c3ccccc3N2C)cc1` (centres undefined) was run?
**A.** 2.23%

**Q.** With `CCCC(C)NC(=O)C1CCN(C(=O)C2CC(=O)N(c3ccc(C)cc3)C2)CC1` (centres undefined) as the compound, how does the inhibition read?
**A.** -6.07%

**Q.** How did the inhibition turn out when `COc1ccc2c3c(n(C)c2c1)[C@@H](CO)N(C(C)=O)CC31CCN(Cc2nccs2)CC1` was run?
**A.** 3.54%

**Q.** How did the inhibition turn out when `N#C[C@@H]1[C@H](c2ccccc2-c2cccc(F)c2)[C@@H](CO)N1C(=O)CN1CCOCC1` was run?
**A.** -3.02%

**Q.** For `COc1ccc(C(=O)C2CCCN(Cc3ccc4nonc4c3)C2)c(C)c1` (centres undefined), which inhibition is on record?
**A.** 29.4% (active)

**Q.** For `O=C(NCCCN1CCN(c2ccc(F)cc2)CC1)Nc1ccc([N+](=O)[O-])cc1`, which inhibition is on record?
**A.** 25.7% (active)

**Q.** `COc1ccc(-n2nnnc2SCC(=O)c2ccc(OC)c(OC)c2)cc1` was tested. Which inhibition did it give?
**A.** -42.4%

**Q.** For `COc1ccccc1-c1cnc2c(c1)C(=O)N([C@H](C)CO)C[C@H](C)[C@@H](CN(C)CC1CCOCC1)O2`, which inhibition is on record?
**A.** -1.31%

**Q.** Which inhibition does the source give for `COC(=O)[C@H]1[C@H]2C[C@H]3c4[nH]c5ccccc5c4CCN3C[C@@H]2CC[C@@H]1O` here?
**A.** 10.9% and 1.82%

**Q.** With `COc1ccc2c3c([nH]c2c1)[C@H](CO)N(C(=O)c1ccncc1)CC31CCN(C(=O)c2ccncc2)CC1` as the compound, how does the inhibition read?
**A.** 3.61%

**Q.** `COc1ccc([N+](=O)[O-])cc1N(CC(=O)Nc1ccccc1C(=O)N1CCOCC1)S(C)(=O)=O` was tested. Which inhibition did it give?
**A.** 1.49%

**Q.** With `O=C(O)c1ccc(N/N=C/c2cn(-c3ccccc3)nc2-c2cccs2)cc1` as the compound, how does the inhibition read?
**A.** 3.91%

**Q.** Which inhibition does the source give for `C[C@H]1CN([C@@H](C)CO)C(=O)c2cc(-c3ccc(C#N)cc3)cnc2O[C@@H]1CN(C)Cc1ccncc1` here?
**A.** -0.44%

**Q.** `CN(C)c1ccc(Nc2c3c4c(cccc4n(C)c2=O)C(=O)c2ccccc2-3)cc1` was tested. Which inhibition did it give?
**A.** 64.1% (active)

**Q.** `COc1ccc2c3c([nH]c2c1)[C@H](CO)N(Cc1cccc(F)c1)CC31CCN(Cc2ccccn2)CC1` was tested. Which inhibition did it give?
**A.** 6.18%

**Q.** How did the inhibition turn out when `COc1cccc(S(=O)(=O)Nc2ccc3c(c2)[C@H]2C[C@H](CC(=O)N4CCCCC4)O[C@@H](CO)[C@H]2O3)c1` was run?
**A.** 0.52%

**Q.** For `Cc1noc(C)c1NC(=O)N(C)C[C@@H]1OCCCC[C@@H](C)Oc2ccc(NC(=O)C3CCCCC3)cc2C(=O)N([C@@H](C)CO)C[C@H]1C`, which inhibition is on record?
**A.** -0.114%

**Q.** `CC(C)CC(CO)N1CCN(C(=O)c2ccc(Cl)cc2Cl)CCC1=O` (centres undefined) was tested. Which inhibition did it give?
**A.** 38.9% (active)

**Q.** Which inhibition does the source give for `C/C=C/c1ccccc1[C@@H]1[C@@H](C#N)N(C(=O)Cc2ccccn2)[C@H]1CO` here?
**A.** 0.68%

**Q.** How did the inhibition turn out when `COc1ccc(-c2ccc3[nH]c4c(c3c2)CCN2C[C@H]3[C@H](C)ON(C)[C@H]3C[C@@H]42)cc1` was run?
**A.** 27.4% (active)

**Q.** With `C[C@@H]1CN([C@@H](C)CO)C(=O)c2cc(N(C)C)ccc2O[C@@H](C)CCCCO[C@H]1CN(C)Cc1ccncc1` as the compound, how does the inhibition read?
**A.** -1.22%

**Q.** `COc1ccc(S(=O)(=O)NC[C@@H]2CC[C@@H]3[C@@H](CN3Cc3cc(F)ccc3F)O2)cc1` was tested. Which inhibition did it give?
**A.** 17.9%

**Q.** Which inhibition does the source give for `Cc1ccccc1C(=O)N1CCN(c2ccc(NC(=O)c3cccs3)cc2)CC1` here?
**A.** 0.817%

**Q.** For `Cc1ccc(NC(=O)c2ccco2)cc1`, which inhibition is on record?
**A.** 2.52%

**Q.** How did the inhibition turn out when `O=C(Cc1c[nH]c2ccccc12)N/N=C/c1cccc(F)c1` was run?
**A.** 2.76%

**Q.** Which inhibition does the source give for `Cc1cc(Nc2ccc(C(=O)N3CCCCC3)cc2)c2cccc(C)c2n1` here?
**A.** -1.38%

**Q.** For `O=C([C@H]1N[C@H]2c3ccc(-c4ccccc4)c(=O)n3C[C@H]2[C@@H]1CO)N1CCOCC1`, which inhibition is on record?
**A.** -1.96%

**Q.** How did the inhibition turn out when `CCOC(=O)c1[nH]ncc1CN1CCCC(C(=O)c2ccc(OC)cc2C)C1` (centres undefined) was run?
**A.** -1.02%

**Q.** With `CN(C)C(=O)c1ccc(-c2ccccc2[C@@H]2[C@@H](C#N)N(C(=O)C3CCCC3)[C@H]2CO)cc1` as the compound, how does the inhibition read?
**A.** -1.75%

**Q.** With `Cc1ccc(S(=O)(=O)NCC[C@H]2CC[C@H](NC(=O)c3ccccn3)[C@H](CO)O2)cc1` as the compound, how does the inhibition read?
**A.** 1.07%

**Q.** Which inhibition does the source give for `COCC#Cc1ccc2c(c1)O[C@@H](CN(C)Cc1ccccn1)[C@@H](C)CN([C@@H](C)CO)S2(=O)=O` here?
**A.** -4.38%

**Q.** For `COc1ccc2c3c(n(C)c2c1)[C@H](CO)N(C(C)=O)CC31CN(C(=O)c2cnccn2)C1`, which inhibition is on record?
**A.** -3.28%

**Q.** Which inhibition does the source give for `Cc1cccc(C)c1NC(=O)CNC(=O)c1ccc2c(c1)OCCO2` here?
**A.** -2.49%

**Q.** For `COc1ccc(CN(C)C[C@@H]2OCCCC[C@H](C)Oc3ccc(NS(=O)(=O)c4cccs4)cc3C(=O)N([C@H](C)CO)C[C@@H]2C)cc1`, which inhibition is on record?
**A.** 5.32%

**Q.** How did the inhibition turn out when `COc1ccc(NS(=O)(=O)c2cc3c(cc2C)N(C(C)=O)CCO3)cc1` was run?
**A.** 52.8% (active)

**Q.** `CCOc1cc(N2CCOCC2)c(OCC)cc1NC(=O)COc1cccc(Cl)c1` was tested. Which inhibition did it give?
**A.** 3.04%

**Q.** For `COc1ccc(CNC(=O)C[C@@H]2CC[C@H](NC(=O)c3cccc(F)c3)[C@H](CO)O2)cc1`, which inhibition is on record?
**A.** 0.518%

**Q.** Which inhibition does the source give for `CCCNC(=O)C[C@H]1C[C@H]2c3cc(NC(=O)NC4CCCCC4)ccc3O[C@H]2[C@H](CO)O1` here?
**A.** 5.96%

**Q.** For `CCN(CC)c1ccc(/C=N/NC(=O)c2cnccn2)c(O)c1`, which inhibition is on record?
**A.** -1.45%

**Q.** How did the inhibition turn out when `COCCNC(=O)C[C@@H]1C[C@@H]2c3cc(NS(=O)(=O)c4ccccc4)ccc3O[C@@H]2[C@H](CO)O1` was run?
**A.** -1.39%

**Q.** Which inhibition does the source give for `CN1C(=O)c2cc(NC(=O)C3CCCC3)ccc2OC[C@@H]2O[C@@H](CC(=O)NCCc3ccncc3)CC[C@@H]21` here?
**A.** 1.93%

**Q.** Which inhibition does the source give for `C[C@H](CO)N1C[C@H](C)[C@@H](CN(C)Cc2ccc(Oc3ccccc3)cc2)Oc2ccc(NS(=O)(=O)c3ccc(F)cc3)cc2CC1=O` here?
**A.** 1.77%

**Q.** For `Cn1cnc(S(=O)(=O)N2C[C@H](O)COC[C@@H]3O[C@H](CC(=O)NC4CCCC4)CC[C@H]32)c1`, which inhibition is on record?
**A.** -0.241%

**Q.** `COc1ccc2c3c(n(C)c2c1)[C@H](CO)N(C(=O)Nc1cccc(F)c1)CC31CN(Cc2nccs2)C1` was tested. Which inhibition did it give?
**A.** 7.77%

**Q.** `CN(C)C(=O)C[C@H]1C=C[C@@H](NC(=O)c2ccc(F)cc2)[C@@H](CO)O1` was tested. Which inhibition did it give?
**A.** -2.41%

**Q.** For `Cc1ccccc1C(=O)Nc1ccc(N2CCCCCC2)cc1`, which inhibition is on record?
**A.** 27.9% (active)

**Q.** For `Cc1cc(N=Nc2ccc3ccccc3c2)ccc1O`, which inhibition is on record?
**A.** 35.1% (active)

**Q.** Which inhibition does the source give for `N#C[C@@H]1[C@H](c2ccccc2-c2cccc(F)c2)[C@@H](CO)N1C(=O)C1CCCC1` here?
**A.** -0.992%

**Q.** For `Cc1ccc(S(=O)(=O)N2CCCCC2)cc1NC(=O)c1cccnc1`, which inhibition is on record?
**A.** 2.47%

**Q.** With `Cc1ccc(S(=O)(=O)N2C[C@@H](O)COC[C@@H]3O[C@H](CC(=O)NCc4ccc(Cl)c(Cl)c4)CC[C@H]32)cc1` as the compound, how does the inhibition read?
**A.** 0.126%
